Experimental findings from PubChem BioAssay AID2284339 (EPA ToxCast) are described below.

Active and inactive are the calls of the source. The calls were made as follows: active = hit-call score of the fitted dose curve at least 0.9, where 1 is the maximum; inactive = score below 0.9.

For the assay, the system named is NCBI gene 100038242. Description: CCTE_GLTED_xDIO3: CCTE's Xenopus Iodothyronine Deiodinase Type 3 (xDIO3) Inhibition Assay, Great Lakes Toxicology and Ecology Division (GLTED) Lab. The procedure:
CCTE_GLTED_xDIO3 is a cell-free, single-readout assay designed to test the inhibitory activity of chemicals toward Xenopus (frog) iodothyronine Deiodinase Type 3 (DIO3) enzyme. Enzyme is incubated in presence of test chemical for 3 hours during which uninhibited enzyme liberates free iodide from substrate. Free iodide is measured in a second step using the Sandell-Kolthoff method.CCTE_GLTED_xDIO3 is the assay component measured from the CCTE_GLTED_xDIO assay. It is designed to make measurements of enzyme activity, a form of enzyme reporter, as detected with absorbance signals by spectrophotometry.Data from the assay component CCTE_GLTED_xDIO3 was analyzed at the assay endpoint CCTE_GLTED_xDIO3 in the positive analysis fitting direction relative to DMSO as the negative control and baseline of activity. Using a type of enzyme reporter, loss-of-signal activity can be used to understand deiodinase Type 3 activity. To generalize the intended target to other relatable targets, this assay endpoint is annotated to the 'deiodinase' intended target family, where the subfamily is 'deiodinase Type 3'.
[…]
Regarding `C=C(C)C(=O)OCC(F)(F)C(F)(F)C(F)(F)C(F)F`, the AC50 is 17.7 µM (active).
With `O=C(Cl)C(F)(F)C(F)(F)C(F)(F)C(F)(F)C(F)(F)C(F)(F)C(F)(F)C(F)(F)F`, the molecule was called inactive.
On the same count and under the same terms, the value for `O=P(O)(O)CCC(F)(F)C(F)(F)C(F)(F)C(F)(F)C(F)(F)C(F)(F)C(F)(F)C(F)(F)F` was “inactive”.
With `C=CC(=O)OCC(F)(F)C(F)(F)C(F)(F)C(F)(F)C(F)(F)C(F)(F)C(F)(F)C(F)F`, the AC50 is 20.7 µM (active).
Turning to `O=C(O)C(F)(F)OC(F)(F)C(F)(F)OC(F)(F)C(F)(F)OC(F)(F)C(F)(F)C(F)(F)C(F)(F)F`, the AC50 was 72.2 µM (active).
`C=CC(=O)OCC(F)(F)C(F)(F)C(F)(F)COC(=O)C=C`: the AC50 was 33.5 µM (active).
The same measure, in the same setting: the value for `O=C(O)C(F)(F)C(F)(F)C(F)(F)C(F)(F)C(F)(F)C(F)(F)C(F)(F)C(F)(F)C(F)(F)C(F)F` was 161 µM (active); that for `C=CC(=O)OCC(F)(F)C(F)(F)C(F)(F)C(F)(F)COC(=O)C=C` was 15.9 µM (active).
In the case of `O=C(O)C(F)(F)C(F)(F)C(F)(F)C(F)(F)C(F)(F)C(F)(F)C(F)(F)C(F)(F)Cl`, the call was inactive.
As to `OC(O)(C(F)C(O)(O)C(F)(F)F)C(F)(F)F`, the AC50 was 19.8 µM (active).
Consider `O=C(O)C(F)(F)C(F)(F)C(F)(F)C(F)(F)C(F)(F)C(F)(F)C(F)(F)C(F)(F)C(F)(F)C(F)(F)C(F)(F)C(F)(F)F`, for which the result was inactive.
On to `C=C(C)C(=O)OCC(F)(F)C(F)(F)C(F)(F)F`, for which the outcome was inactive.
As for `COc1cc(O)c(CC=C(C)C)c(O)c1C(=O)/C=C/c1ccc(O)cc1`, the concentration at half-maximal activity (AC50) is 0.16 µM (active).
Still for that read-out and setting: the value for `C=CC(=O)OCCC(F)(F)C(F)(F)C(F)(F)C(F)(F)F` was 24.4 µM (active).

As a reminder, the AC50 is the concentration giving half of the maximal activity seen.
